Reference: PubChem BioAssay AID1159580 (chemical genetic matrix, 2015)
Values joined by “and” are separate entries in the source; they are usually repeats but may differ in a detail not shown here. Identical values can stand only once. The whole screen tested about 5,500 compounds, of which about 2,000 (36%) were called active. Roughly 18% stayed inconclusive and do not appear here. Rule as the data show it: active = normalized growth mostly below about 0.91 (no sharp cut-off); inconclusive = no clear call, values can overlap the other calls; inactive = mostly above about 0.92. This is one part of the list.

Assay: chemical genetic growth profiling, strain panel (AID 1159580);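 also: tested at 20 µM; growth read once vehicle control cultures reached saturation at 30 °C; 1 = growth at the plate median or of vehicle wells; lower values mean less growth of the strain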
Conditions: S. cerevisiae deletion strains, growth OD

Measured: normalized growth

COc1ccc2cc([C@H](C)CO)ccc2c1
inactive: locus YAL013W, strain DEP1, hits give low values 0.982 | locus YAL021C, strain ccr4, hits give low values 1.04 | locus YAL026C, strain drs2, hits give low values 1.01 | locus YAL030W, strain snc1, hits give low values 1 | locus YBL061C, strain skt5, hits give low values 1.01 | locus YBR009C, strain hhf1, hits give low values 1.01 | locus YBR021W, strain FUR4, hits give low values 1.02 | locus YBR023C, strain chs3, hits give low values 1.01 | locus YBR171W, strain sec66, hits give low values 1.01 | locus YBR229C, strain ROT2, hits give low values 0.947 | locus YBR231C, strain swc5, hits give low values 1.07 | locus YBR279W, strain paf1, hits give low values 1.01 | locus YCL011C, strain gbp2, hits give low values 1.01 | locus YCL016C, strain dcc1, hits give low values 1.01 | locus YCL029C, strain bik1, hits give low values 0.976 | locus YCL061C, strain MRC1, hits give low values 1.02 | locus YCL069W, strain vba3, hits give low values 1.01 | locus YCR088W, strain abp1, hits give low values 0.936 | locus YDL005C, strain med2, hits give low values 1.02 | locus YDL035C, strain GPR1, hits give low values 0.955 | locus YDL040C, strain nat1, hits give low values 1.01 | locus YDL074C, strain BRE1, hits give low values 0.996 | locus YDL101C, strain DUN1, hits give low values 0.989 | locus YDL134C, strain PPH21, hits give low values 0.98 | locus YDL185W, strain tfp1, hits give low values 0.962 | locus YDL192W, strain arf1, hits give low values 0.966 | locus YDR001C, strain nth1, hits give low values 1.01 | locus YDR069C, strain doa4, hits give low values 1.02 | locus YDR101C, strain arx1, hits give low values 0.976 | locus YDR137W, strain rgp1, hits give low values 1.03 | locus YDR150W, strain NUM1, hits give low values 0.974 | locus YDR159W, strain sac3, hits give low values 1 | locus YDR162C, strain NBP2, hits give low values 0.961 | locus YDR195W, strain ref2 1.04 | locus YDR297W, strain sur2, hits give low values 1.01 | locus YDR318W, strain mcm21, hits give low values 0.98 | locus YDR334W, strain swr1, hits give low values 1.03 | locus YDR335W, strain msn5, hits give low values 1.02 | locus YDR388W, hits give low values 0.983 | locus YDR392W, strain spt3, hits give low values 1.03 | locus YDR502C, strain sam2, hits give low values 0.95 | locus YEL003W, strain gim4, hits give low values 1.01 | locus YEL037C, strain rad23, hits give low values 1.01 | locus YEL061C, strain CIN8 (second series), hits give low values 1.01 | locus YEL061C, strain CIN8, hits give low values 0.987 | locus YER015W, strain faa2, hits give low values 1.01 | locus YER016W, strain bim1, hits give low values 1.01 | locus YER110C, hits give low values 0.954 | locus YER111C, strain swi4, hits give low values 1.02 | locus YER155C, strain BEM2 (second series), hits give low values 1.01 | locus YER155C, strain BEM2, hits give low values 1.01 | locus YER167W, strain BCK2, hits give low values 0.975 | locus YFR010W, strain ubp6, hits give low values 1.02 | locus YGL078C, strain dbp3, hits give low values 0.982 | locus YGL086W, strain mad1, hits give low values 0.984 | locus YGL167C, strain pmr1, hits give low values 1.01 | locus YGL173C, strain kem1, hits give low values 1 | locus YGL227W, strain vid30, hits give low values 1 | locus YGL240W, strain doc1, hits give low values 1.01 | locus YGL248W, strain PDE1, hits give low values 0.98 | locus YGL253W, strain hxk2, hits give low values 1.03 | locus YGR078C, strain PAC10, hits give low values 0.987 | locus YGR135W, strain pre9, hits give low values 0.949 | locus YGR229C, strain SMI1, hits give low values 0.979 | locus YGR252W, strain gcn5, hits give low values 0.894 | locus YHR013C, strain ard1, hits give low values 1.07 | locus YHR027C, strain rpn1, hits give low values 1.01 | locus YHR030C, strain SLT2, hits give low values 0.985 and 0.928 | locus YHR079C, strain IRE1 (second series), hits give low values 0.979 | locus YHR079C, strain IRE1, hits give low values 0.95 | locus YHR094C, strain hxt1, hits give low values 0.981 | locus YHR129C, strain ARP1, hits give low values 0.995 | locus YHR142W, strain chs7, hits give low values 1.02 | locus YHR200W, strain rpn10, hits give low values 0.973 | locus YIL066C, strain RNR3, hits give low values 0.969 | locus YIL073C, strain SPO22, hits give low values 0.954 | locus YIL125W, strain kgd1, hits give low values 0.974 | locus YIR030C, strain dcg1, hits give low values 0.975 | locus YJL092W, strain hpr5, hits give low values 1.01 | locus YJL095W, strain BCK1 (second series), hits give low values 1 | locus YJL095W, strain BCK1, hits give low values 0.996 and 0.935 | locus YJL115W, strain asf1, hits give low values 1.02 | locus YJL129C, strain trk1, hits give low values 1.02 | locus YJL134W, strain LCB3, hits give low values 0.984 | locus YJL154C, strain vps35, hits give low values 1.01 | locus YJL164C, strain tpk1, hits give low values 1.01 | locus YJL166W, strain qcr8, hits give low values 1.01 | locus YJL168C, strain set2, hits give low values 0.982 | locus YJL187C, strain SWE1 (second series), hits give low values 0.982 | locus YJL187C, strain SWE1, hits give low values 1.01 | locus YJR043C, strain POL32, hits give low values 0.994
